About 83,000 compounds went through this panel and 20% of them were active in at least one assay; those are over-represented in the sample as a whole.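 Plates (96-well) were seeded with cells, treated with compound at one concentration, and incubated for 48 hours before percent growth was determined.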 Values without a mark were called inactive. Activity calls are given as the source filed them.

This experiment deals with KM12 colon. Description: NCI-60 one-dose screen, 48 h (100 = growth as untreated, 0 = no growth, -100 = all killed). To be noted: 10 µM unless noted. The protocol: Growth inhibition of the KM12 human tumor cell line is measured as a screen for anti-cancer activity. Cells are grown in 96 well plates and exposed to the test compound for 48 hours. Compounds are tested at a single concentration, which is 10^-5 M for most compounds. The reported endpoint is percent growth (GI% or GIPRCNT), where numbers from 0 - 100% represent growth inhibition, and numbers from -100% - 0 represent cell death. For example, a value of 40 represents 60% growth inhibition. A value of 0 means no net growth occurred over the course of the experiment. A value of -40 indicates 40% of cells at the beginning of the experiment died by the end of the experiment. A value of -100 means all cells are dead at the end of the experiment.
NCI-60 Human Tumor Cell Lines Screen was performed using the standard one-dose NCI protocol, which is described in more detail at https://dtp.cancer.gov/discovery_development/nci-60/default.htm.
Compounds with GIPRCNT values below 10 were considered active. Activity score was based on GIPRCNT using the following formula: […]
Score is 0 for GIPRCNT values of 100 or above, 50 for GIPRCNT values of 0, and 100 for GIPRCNT values of -100.
In the case of `CO[C@H]1C[C@@H]2CC[C@@H](C)[C@@](O)(O2)C(=O)C(=O)N2CCCC[C@H]2C(=O)O[C@H]([C@H](C)C[C@@H]2CC[C@@H](OP(C)(C)=O)[C@H](OC)C2)CC(=O)[C@H](C)/C=C(\C)[C@@H](O)[C@@H](OC)C(=O)[C@H](C)C[C@H](C)\C=C/C=C/C=C/1C`, the growth is 59.6%.

Regarding `CCN1CCN(c2nc(C)cc(N(CCNc3ccnc4cc(Cl)ccc34)Cc3ccc4c(c3)OCO4)n2)CC1`, the growth is 55.9%.

Turning to `O=C(Nc1nc2cccc(-c3ccc(CN4CCS(=O)(=O)CC4)cc3)n2n1)C1CC1`, the growth was 31.7%.

Regarding `C=CCC(=O)N[C@H](/C=C/C(=O)O)Cc1ccc(-c2cc(Cl)cc(Cl)c2)cc1`, the growth was 98.5%.

Turning to `Cc1cc(Nc2cc(N3CCN(C)CC3)nc(/C=C/c3ccccc3)n2)n[nH]1`, the growth is -16.9% (active).

Consider `Cc1cccc(NC(=O)[C@@H]2c3ccccc3C(=O)N(c3ccc(Cl)cc3)[C@H]2c2ccc(Cl)cc2)n1`, for which the growth is 34.5%.

For `O=C(Nc1cccc(Cl)c1)Nc1ncc(CCNc2ncnc3ccsc23)s1`, the growth was 11.4%.

Turning to `C[C@@H](Oc1cc(-n2cnc3ccc(CN4CCN(C)CC4)cc32)sc1C(N)=O)c1ccccc1C(F)(F)F`, the growth was 10.3%.

For `CN1C/C=C\CCOc2cccc(c2)-c2ccnc(n2)Nc2cccc(c2)C1`, the growth is -53.3% (active).

`CCNCCNc1cc(-c2ccc(Cl)c(Cl)c2)c(C#N)c2nc3ccccc3n12`: the growth was -86.6% (active).

Turning to `Cc1c(N)ccc(-c2ccc(N)c(C)c2S(=O)(=O)O)c1S(=O)(=O)O`, the growth is 116%.

`C[C@@]1(C(=O)Nc2ccc(F)nc2)CCCN1c1nc(Nc2cc(C3CC3)[nH]n2)c2cccn2n1`: the growth is -23.6% (active).

Turning to `COc1cc2ncnc(Nc3cccc(Cl)c3F)c2cc1OC(=O)N1CCN(C)C[C@H]1C`, the growth is 87.8%.

Regarding `Cc1cc2c(F)c(Oc3ncnn4cc(OC[C@@H](C)OC(=O)[C@H](C)N)c(C)c34)ccc2[nH]1`, the growth is 35.1%.

Take `N#CC1(C#N)C(c2cccs2)NC(c2cccs2)C1(C#N)C#N` (stereo not given): the growth is 100%.

On to `CC(C)(C)OC(=O)N1CCC(O)[C@@H](O[Si](c2ccccc2)(c2ccccc2)C(C)(C)C)[C@H]1/C=C/c1ccccc1` (stereo not given in full), for which the growth was 47%.

Regarding `COc1ccc(Br)cc1NC(=O)Nc1cccc2c1ccn2Cc1ccnc(N)c1`, the growth was 10.3%.

Turning to `C=C1CC[C@@H]2[C@](C)(COC(C)=O)[C@H](OC(C)=O)CC[C@@]2(C)[C@@H]1C/C=C1/C(=O)OC[C@H]1OC(C)=O`, the growth is 52.8%.

Consider `Nc1ncnc2c1c(-c1cccc(OCc3ccccc3)c1)cn2C1CC(CN2CCC2)C1` (stereo not given), for which the growth was 6.66% (active).

As to `NC1=Nc2ccccc2N(O)N1`, the growth was 104%.

For the compound `C=C1C(=O)O[C@H]2[C@H]1CC/C(CNC(=O)c1cc3cc(OC)ccc3[nH]1)=C\CC[C@@]1(C)O[C@@H]21`, the growth was 25.4%.

Turning to `CCc1cc2c(cc1N1CCC(N3CCOCC3)CC1)C(C)(C)c1[nH]c3cc(C#N)ccc3c1C2=O`, the growth is 4.1% (active).

Take `Brc1ccc([I+]c2ccc(Br)cc2)cc1`: the growth was 3.55% (active).

For `Cc1cc2c(-c3nc4ccccn4c3NC34CC5CC(CC(C5)C3)C4)c(O)c(O)cc2c(O)c1-c1c(C)cc2c(-c3nc4ccccn4c3NC34CC5CC(CC(C5)C3)C4)c(O)c(O)cc2c1O`, the growth is 19.8%.

`COc1ccc2nc3cc(Cl)ccc3c(Nc3ccc(N(C)C)cc3)c2c1`: the growth is 83.1%.

On to `COc1cc(C(=O)NNC(=O)c2ccc(NC(=O)CCl)cc2)cc(OC)c1OC`, for which the growth is 99.7%.

On to `O=CC(OC(=O)c1ccccc1)C(OC(=O)c1ccccc1)C(COC(c1ccccc1)(c1ccccc1)c1ccccc1)OC(=O)c1ccccc1` (stereo not given), for which the growth was 61%.

Turning to `CCCCCCC1(/C=N/NC(N)=O)NC(=O)NC1=O` (stereo not given), the growth was 97%.

For `CNC(=O)c1nn(C)c2c1C(C)(C)Cc1cnc(Nc3ccc(N4CCN(C)CC4)cc3)nc1-2`, the growth was 0.555% (active).

Turning to `C/C=C/C=N/NC(=S)Nc1ccccc1`, the growth was 98.6%.

Consider `COc1cnc2c(c1)C(=O)c1c-2n(CCCN2CCC(O)CC2)c(=O)c2cc(Cl)ccc12`, for which the growth is 45%.

With `COc1ccc2c(CCC(c3ccccc3)c3ccccc3)c3[n+](cc2c1OC)CCc1cc2c(cc1-3)OCO2`, the growth was -76.7% (active).

In the case of `Cc1[nH]c(/C=C2\C(=O)Nc3ccc(F)cc32)c(C)c1C(=O)NC[C@H](O)CN1CCOCC1`, the growth was 5.33% (active).

On to `CCc1cc2c(c3ccc(C(=O)CBr)cc13)CCCC2`, for which the growth is 103%.

As for `Cc1cccc(C)c1N1C(c2ccccc2)=NNC12C=CC(=O)c1c(O)cccc12` (stereo not given), the growth was 75.9%.

Consider `COc1cc(NCCN(CC(C)C)CC(C)C)c2ncc(C)cc2c1`, for which the growth was 68.6%.

Turning to `CCN(CCO)CCCOc1ccc2c(Nc3cc(CC(=O)Nc4cccc(F)c4)[nH]n3)ncnc2c1`, the growth was 15.9%.

Take `O=C(/C=C/c1ccc2c(c1)OCO2)c1c(O)c2ccccc2oc1=O`: the growth is 93.6%.

With `Cc1cc(N(CCNc2ccnc3cc(Cl)ccc23)Cc2ccc3c(c2)OCO3)nc(N2CCCC2)n1`, the growth was 44.9%.

For `O=C(N/N=C/c1ccc(Cl)cc1)c1cc(-c2cc3ccccc3o2)nn1-c1ccccc1`, the growth is 102%.
